# Screening data (PubChem BioAssay)
# Hits are enriched below; roughly 2.4% of the tested compounds scored in any of these assays.
# ANO1 activ: activators or potentiators of mouse TMEM16A chloride channel; Q8BHY3; HEK293 TMEM16A/YFP-H148Q/I152L, iodide quench fluorescence; stronger effect = lower value; B-score at 10 µM; 0.3% of 340,000 active;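 active means fluorescence-ratio B-score plate-corrected deviation score at least 3 library SD below zero, with starting fluorescence score within 5 deviations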;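 further: channel opened by trigger with iodide after compound preincubation; score built on the fluorescence ratio of max minus min over baseline; more negative score means more quench and so TMEM16A activation or potentiation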
# ANO1 block: blocks the mouse calcium-activated chloride channel TMEM16A | Q8BHY3 | HEK293 TMEM16A/YFP iodide influx fluorescence, ionomycin | normalized B-score (activity score, 25-100; higher = stronger inhibition) at 10 µM | 1.2% of 310,000 active;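 active means ratio plate-corrected score three or more library SD toward inhibition, starting fluorescence score within five deviations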;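 further: score derived from kinetic fluorescence span divided by baseline fluorescence per well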
# TLR4 MyD88 comp: inhibitors of human TLR4-MyD88 binding. 0.18% of 200,000 active. inhibition, % at 8.4 µM. HeLa CL3-4 TLR4/MyD88 BLA complementation, FRET ratio. O00206+Q99836; in the data active means inhibition above about 25%
# Target sequence (O00206 whole entry, looked up): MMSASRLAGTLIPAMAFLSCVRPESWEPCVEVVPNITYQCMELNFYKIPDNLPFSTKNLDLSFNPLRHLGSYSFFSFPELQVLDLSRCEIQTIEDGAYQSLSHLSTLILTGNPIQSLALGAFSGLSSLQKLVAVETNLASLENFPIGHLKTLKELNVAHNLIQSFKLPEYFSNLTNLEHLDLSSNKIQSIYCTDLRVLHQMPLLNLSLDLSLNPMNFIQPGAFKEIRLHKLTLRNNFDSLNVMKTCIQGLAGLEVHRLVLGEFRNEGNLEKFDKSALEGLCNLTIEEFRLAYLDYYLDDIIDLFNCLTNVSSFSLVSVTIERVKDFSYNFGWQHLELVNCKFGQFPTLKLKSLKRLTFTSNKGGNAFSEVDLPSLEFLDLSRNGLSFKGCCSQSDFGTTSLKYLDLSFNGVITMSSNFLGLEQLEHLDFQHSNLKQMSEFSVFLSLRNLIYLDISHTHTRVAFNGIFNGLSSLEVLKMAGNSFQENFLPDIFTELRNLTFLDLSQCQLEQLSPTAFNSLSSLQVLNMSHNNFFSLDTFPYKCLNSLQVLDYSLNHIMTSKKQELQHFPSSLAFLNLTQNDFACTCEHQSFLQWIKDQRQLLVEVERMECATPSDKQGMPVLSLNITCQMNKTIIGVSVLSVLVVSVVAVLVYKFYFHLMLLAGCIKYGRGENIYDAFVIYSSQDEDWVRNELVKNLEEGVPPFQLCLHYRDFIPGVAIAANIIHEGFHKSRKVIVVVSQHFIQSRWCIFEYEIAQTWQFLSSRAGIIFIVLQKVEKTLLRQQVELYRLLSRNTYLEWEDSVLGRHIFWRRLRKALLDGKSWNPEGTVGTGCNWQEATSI
# Target sequence (Q99836 whole entry, looked up): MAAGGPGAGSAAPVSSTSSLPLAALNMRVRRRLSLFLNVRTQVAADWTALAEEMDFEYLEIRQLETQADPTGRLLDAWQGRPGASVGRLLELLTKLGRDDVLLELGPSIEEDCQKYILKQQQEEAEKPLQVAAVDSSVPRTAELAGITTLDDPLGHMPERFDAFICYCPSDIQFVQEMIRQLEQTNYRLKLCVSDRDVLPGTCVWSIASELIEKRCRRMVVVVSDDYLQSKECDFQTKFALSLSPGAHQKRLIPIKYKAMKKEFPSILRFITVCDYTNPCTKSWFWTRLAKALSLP
# NOD2 RIPK2 PPI: blocks binding of human NOD2 to RIPK2 | O43353 | CHO BLA complementation NOD2-RIPK2, CCF4 ratio | inhibition, % at 4.98 µM | 0.38% of 360,000 active; in the data active means inhibition above about 21%
# TLR9-MyD88 block: inhibitors of human TLR9-MyD88 binding; Q9NR96+Q99836; CHO BLA complementation TLR9-MyD88, CCF4 FRET ratio; inhibition, % at 4.98 µM; 0.21% of 340,000 active; AID 504734;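 active means inhibition above the mean over all tested compounds plus 3 SD, cut at about 21% in these data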
# m5-HT2A agonist: mouse HTR2A agonism via beta-arrestin recruitment. CHO-K1 mHTR2A beta-arrestin complementation, luminescence; percent of 30 µM serotonin response. P35363. 0.66% of 360,000 active. activation, % at 7.6 µM;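 active means activation above a run cutoff, the mean activation of all tested compounds plus 3 SD, cut at about 14% in these data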
# TMEM16A reconf: reconfirmed blocker of mouse TMEM16A calcium-activated chloride channel; shares compounds with ANO1 block; 39% of 2,300 active; HEK293 TMEM16A/YFP-H148Q, iodide quench fluorescence; ionomycin added to raise cell calcium; inhibition, % at 10 µM; AID 652189;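 active means mean duplicate percent inhibition, scaled so buffer wells are 0 and the reference blocker 100, over three buffer SD above buffer mean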
# HEK293 Ca mobil: calcium mobilization counter-screen hit for TMEM16A inhibitor series. 2% of 2,300 active. shares compounds with ANO1 block. TMEM16A/YFP HEK293, Fluo4 calcium mobilization. calcium response (% of ionomycin), % at 10 µM;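 active means duplicate-averaged calcium signal over 20% of the ionomycin maximum, relative to buffer baseline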;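 further: each well's signal is peak minus trough fluorescence divided by its pre-addition baseline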
# YFP-HEK293 quench: parental YFP-HEK293 iodide quench counter-screen activity; YFP ratio F(max-min)/F0 at 10 µM; shares compounds with ANO1 block; 2,300 tested, under 10 active; ionomycin;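 active means yellow fluorescent protein signal ratio exceeding the buffer control mean by over 5 SD of those controls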;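 further: ratio is mean of duplicate wells from kinetic YFP trace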
# ClC-1 rat inh: selectivity of TMEM16A inhibitors: inhibition of rat ClC-1 chloride channel; shares compounds with ANO1 block; CHO ClC-1-YFP, iodide influx fluorescence quench; iodide control reads 0, buffer control 100; ratio percent, % at 10 µM; 2,300 tested, under 10 active;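 active means duplicate-mean ratio percent above the mean of iodide-only control wells, which defines zero, plus 5 of their SD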;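 further: higher percent means stronger block of ClC-1 iodide influx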
# A number is an active result; n = inactive; x = not tested or not shown; ! = not confirmed by another sample.
SMILES,ANO1 activ,ANO1 block,TLR4 MyD88 comp,NOD2 RIPK2 PPI,TLR9-MyD88 block,m5-HT2A agonist,TMEM16A reconf,HEK293 Ca mobil,YFP-HEK293 quench,ClC-1 rat inh
CCN(CC)c1ccc(Nc2nc(N3CCOCC3)c3ccccc3n2)cc1,n,100,n,n,n,n,n,n,n,n
N/C(=N\OC(=O)c1cccc(F)c1)c1ccccc1,n,25,n,n,n,n,n,n,n,n
CCn1c(-c2nn(-c3ccccc3)ccc2=O)n[nH]c1=S,n,n,n,n,n,n,x,x,x,x
O=C(Nc1nc(-c2ccccc2)cs1)c1ccc(=O)[nH]c1,n,25,n,n,n,n,26%,n,n,n
COc1ccccc1OCC(=O)/C=C1/N(C)c2ccccc2C1(C)C,n,n,n,n,n,n,x,x,x,x
Cc1nc2ccccc2cc1OCc1ccccc1,n,100,n,n,n,n,32.0%,n,n,n
COc1ccc(O)c(C(=O)c2cc(C#N)c(=O)n(CC3CCCO3)c2)c1 (configuration not stated),n,n,n,n,n,n,x,x,x,x
O=C1c2ccccc2NC(c2ccc(-c3ccc(F)cc3)o2)N1O (configuration not stated),n,x,x,n,n,n,x,x,x,x
CSc1nc2ccc(NS(=O)(=O)c3ccc(Cl)s3)cc2s1,n,100,n,n,n,n,32.5%,n,n,n
COc1ccc(C(=O)OCC(=O)c2ccc3c(c2)NC(=O)CO3)cc1OC,n,x,x,n,n,n,x,x,x,x
O=C(COc1c(Cl)cccc1Cl)Nc1ccccc1N1CCCC1,n,25,x,n,n,n,n,n,n,n
Cc1ccccc1N/C(=N/S(=O)(=O)c1ccccc1)c1ccc(F)cc1,n,n,x,n,n,n,x,x,x,x
O=C(NCCN1CCN(c2ccccc2)CC1)C1CCN(S(=O)(=O)c2cccs2)CC1,n,x,n,n,n,n,x,x,x,x
O=C(CSc1nc2ccccc2o1)Nc1nc(-c2ccccc2)cs1,n,100,n,n,n,n,47.5%,n,n,n
CC(C)[C@H](NC(=O)N1CC(=O)Nc2ccccc21)C(=O)N[C@H](Cc1c[nH]c2ccccc12)C(=O)O,n,n,x,n,n,n,x,x,x,x
O=P(CO)(Cc1ccccc1)Cc1ccccc1,n,n,n,n,n,n,x,x,x,x
O=C1c2cccc3c(N4CCCCC4)ccc(c23)C(=O)N1CCO,n,n,n,n,n,n,n,n,n,n
CCOC(=O)c1sc(N(Cc2ccccc2)C(=O)CCl)nc1C,n,n,x,n,n,n,x,x,x,x
Cc1c(C(=O)N(Cc2ccccc2)C2CCS(=O)(=O)C2)oc2ccccc12 (configuration not stated),n,n,x,n,n,n,x,x,x,x
Cc1ccc(S(=O)(=O)NCc2ccc(C(=O)N3CCN(Cc4ccccc4)CC3)cc2)cc1,n,n,n,n,n,n,x,x,x,x
O=C(CC(Cc1ccccc1)c1ccco1)NC1CCCCC1 (configuration not stated),n,n,n,n,n,n,n,n,n,n
CC(C)(C)C(=O)COC(=O)CCc1nc2ccccc2[nH]c1=O,n,25,n,n,n,n,n,n,n,n
COc1cc(O)cc2c1[C@@H]1Oc3c(ccc(O)c3CC=C(C)C)[C@@H]1CO2,n,25,x,n,n,n,30%,n,n,n
COc1ccc2c(CN3CCN(Cc4ccccc4)CC3)cc(=O)oc2c1,x,x,x,n,n,n,x,x,x,x
CCc1c(C)nc2nc(SCc3ccccc3Cl)[nH]n2c1=O,n,100,x,n,n,n,26.0%,33.5%,n,n
SMILES,ANO1 activ,ANO1 block,TLR4 MyD88 comp,NOD2 RIPK2 PPI,TLR9-MyD88 block,m5-HT2A agonist,TMEM16A reconf,HEK293 Ca mobil,YFP-HEK293 quench,ClC-1 rat inh
Cc1c(NC(=O)c2n[nH]c(=O)c3ccccc23)c(=O)n(-c2ccccc2)n1C,n,n,n,n,n,n,x,x,x,x
Cc1ccc(/C(N)=N/OC(=O)c2cccc(F)c2)cc1,n,n,n,n,n,n,x,x,x,x
CN1C(=O)C2ON(c3ccccc3)C(c3cccs3)C2C1=O (configuration not stated),n,n,n,n,n,n,x,x,x,x
CCC(C)c1ccc(S(=O)(=O)N2CCN(CC(O)COCC3CCCO3)CC2)cc1 (configuration not stated),n,x,x,n,n,n,x,x,x,x
C=CCc1cc(OC)ccc1OCC(O)CN1CCN(c2ccc(OC)cc2)CC1 (configuration not stated),n,25!,n,n,n,n,n,n,n,n
CCN(CC)S(=O)(=O)c1ccc(S(=O)(=O)Nc2c(C)nn(C)c2C)cc1,n,25,x,n,n,n,29.5%,n,n,n
O=C(CNCc1ccccc1Cl)Nc1ccccc1N1CCCCC1,n,25,n,n,n,n,n,n,n,n
O=C(COC(=O)c1cc(Cl)ccc1[N+](=O)[O-])NC1CC1,n,x,x,n,n,n,x,x,x,x
C=C(C)C1Cc2c(C)nn(-c3cccc4ccccc34)c2C1 (configuration not stated),n,25,n,n,n,n,46.0%,n,n,n
Oc1[nH]c2ccccc2c1N=Nc1ccccc1,n,n,x,n,n,n,n,n,n,n
O=C(CSc1nnc(-c2ccncc2)n1Cc1ccco1)Nc1nc(-c2ccccc2)cs1,n,25,n,n,n,n,30.5%,n,n,n
CC(=O)c1cccc(NC(=O)CSc2nc3ccccc3c(=O)n2CCCN2CCOCC2)c1,n,x,x,n,n,n,x,x,x,x
COc1ccc(-c2nsc(SCC(=O)Nc3cc(C)on3)n2)cc1,n,n,n,n,n,n,x,x,x,x
COc1ccc(NC(=O)CCOc2cc(C)ccc2C)cc1S(=O)(=O)N1CCCCC1,n,x,x,n,n,n,x,x,x,x
COc1ccc(CCCC(=O)NC(C)c2ccccc2)cc1 (configuration not stated),n,n,n,n,n,n,x,x,x,x
Cc1ccc(Cl)cc1N(CC(=O)N1CCOCC1)S(C)(=O)=O,n,n,x,n,n,n,x,x,x,x
O=C(NCCc1ccc(Cl)cc1)C1CCN(c2cnccn2)CC1,n,100,n,n,n,n,n,n,n,n
CC1=C(c2ccc(C)cc2)S(=O)(=O)N(CC(=O)O)C1=O,n,25,n,n,n,n,n,n,n,n
C1CCC(NC2=NCCC2)CC1,n,100,n,n,n,n,n,n,n,n
COC(=O)Cc1cccc2c(=O)c3ccccc3oc12,n,n,x,n,n,n,x,x,x,x
